From PubChem BioAssay (EPA / NIEHS)
“And” between values parts separate entries of the source, which are not always exact repeats. Equal values may be shown once. Inconclusive results are not listed. Some structures have more than one record in an assay (separate samples or runs), and their calls can disagree. The source made the active and inactive calls. How the source made its calls, unless noted: active means hit-call score of the fitted dose curve at least 0.9, where 1 is the maximum; inactive means score below 0.9.

Key:
[1] = target: human RAR-related Orphan Receptor gamma (RORg), RORC (gene 6097) (UniProt P51449); assay: ATG_RORg_TRANS: Attagene TRANS-FACTORIAL HepG2 Assay for human RAR-related Orphan Receptor gamma (RORg) (AID 2283011; active means hit-call score of the fitted dose curve at least 0.9, where 1 is the maximum;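 on AC50: potency for induction of reporter transcripts above DMSO so activators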)
How it was run: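 First, HepG2 liver cells were transfected with GAL4-UAS-driven reporter constructs and the RORg-Gal4 fusion. Next, they were treated with chemical for 24 h. Finally, reporter mRNA was quantified by RT-PCR and capillary electrophoresis, with upward activity fitted against DMSO.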

[2] = target: Retinoic acid receptor RXR-alpha (Homo sapiens) (UniProt P19793); assay: ATG_RXRa_TRANS: Attagene TRANS-FACTORIAL HepG2 Assay for human Retinoid X Receptor alpha (RXRa) (AID 2283012; active means hit-call score of the fitted dose curve at least 0.9, where 1 is the maximum)
How it was run: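 TRANS format reporting activity of exogenous RXRa-Gal4 chimera in transiently transfected HepG2, 24 h exposure. Reporter transcripts quantified by RT-PCR with capillary electrophoresis, with gain of signal scored relative to DMSO.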

[3] = target: human Retinoid X Receptor beta (RXRb), RXRB (gene 6257) (UniProt P28702); assay: ATG_RXRb_TRANS: Attagene TRANS-FACTORIAL HepG2 Assay for human Retinoid X Receptor beta (RXRb) (AID 2283013; active means hit-call score of the fitted dose curve at least 0.9, where 1 is the maximum)
How it was run: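 Readout is reporter transcript induction after 24 h dosing. It is measured by RT-PCR of total RNA followed by fluorescent capillary electrophoresis. HepG2 liver cells carry transfected multiple reporter units driven by an exogenous RXRb-Gal4 fusion; activity is relative to DMSO.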

[4] = target: human Thyroid Receptor alpha (THRa1), THRA (gene 7067) (UniProt P10827); assay: ATG_THRa1_TRANS: Attagene TRANS-FACTORIAL HepG2 Assay for human Thyroid Receptor alpha (THRa1) (AID 2283014; active means hit-call score of the fitted dose curve at least 0.9, where 1 is the maximum)
How it was run: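 Reporter transcript induction, read by capillary electrophoresis of 6-FAM-labelled RT-PCR products, reflects activity of a transfected THRa1-Gal4 fusion in HepG2 liver cells. Cells were dosed for 24 h; activity was fitted in the positive direction against DMSO.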

[5] = read-out: E-selectin (Homo sapiens) (UniProt P16581); assay: BSK_3C_Eselectin: BioMAP Diversity Plus: 3C Assay for Eselectin Biomarker Activity (AID 2283015); conditions: primary human endothelial cells (HUVEC); actives raise or lower the signal
How it was run: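 ELISA read-out of E-selectin on endothelial monolayers after 24 h chemical treatment. Human umbilical vein primary cells served as the system, with DMSO defining baseline activity for bidirectional fitting.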

[6] = read-out: Interleukin-1 alpha (IL1a), IL1A (gene 3552); assay: BSK_BE3C_IL1a: BioMAP Diversity Plus: BE3C Assay for Interleukin-1 alpha (IL1a) Biomarker Activity (AID 2283016); conditions: primary human bronchial epithelial cells; actives raise or lower the signal
How it was run: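 IL-1a measured by ELISA after 24 h treatment of human primary bronchial epithelial cells, with gain or loss of signal fitted versus DMSO. Parallel cultures stained with SRB gauge overt cytotoxicity.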

[7] = read-out: Monocyte Chemoattractant Protein-1 (MCP1), CCL2 (gene 6347); assay: BSK_3C_MCP1: BioMAP Diversity Plus: 3C Assay for Monocyte Chemoattractant Protein-1 (MCP1) Biomarker Activity (AID 2283017); conditions: primary human endothelial cells (HUVEC); actives raise or lower the signal
How it was run: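 ELISA read-out of MCP-1 from human umbilical vein endothelial cell cultures harvested 24 h post-dosing. Gain or loss of signal was fitted relative to DMSO.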

[8] = read-out: Monocyte Chemoattractant Protein-1 (MCP1), CCL2 (gene 6347); assay: BSK_4H_MCP1: BioMAP Diversity Plus: 4H Assay for Monocyte Chemoattractant Protein-1 (MCP1) Biomarker Activity (AID 2283018); conditions: primary human endothelial cells (HUVEC); actives raise or lower the signal
How it was run: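 ELISA of MCP-1 (CCL2) 24 h after chemical dosing of HUVEC in the BioMAP 4H system. Gain or loss versus DMSO fitted; parallel SRB staining (560 nm) tracked overt cytotoxicity.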

[9] = read-out: Human Leukocyte Antigen - DR isotype (HLADR), HLA-DRA (gene 3122); assay: BSK_3C_HLADR: BioMAP Diversity Plus: 3C Assay for Human Leukocyte Antigen - DR isotype (HLADR) Biomarker Activity (AID 2283019); conditions: primary human endothelial cells (HUVEC); actives raise or lower the signal
How it was run: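 ELISA readout of surface HLA-DR on human umbilical vein endothelium, taken 24 h after chemical treatment. Gain- and loss-of-signal were both fitted relative to DMSO.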

[10] = read-out: Interleukin-8 (IL8), CXCL8 (gene 3576); assay: BSK_3C_IL8: BioMAP Diversity Plus: 3C Assay for Interleukin-8 (IL8) Biomarker Activity (AID 2283020); conditions: primary human endothelial cells (HUVEC); actives raise or lower the signal
How it was run: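 IL-8 was measured by ELISA in HUVEC cultures 24 h after chemical dosing, with gain or loss of signal fitted relative to DMSO. Parallel SRB total-protein staining tracked overt cytotoxicity.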

Measured: AC50

Chain of E-selectin (Homo sapiens) (P16581 whole entry, looked up): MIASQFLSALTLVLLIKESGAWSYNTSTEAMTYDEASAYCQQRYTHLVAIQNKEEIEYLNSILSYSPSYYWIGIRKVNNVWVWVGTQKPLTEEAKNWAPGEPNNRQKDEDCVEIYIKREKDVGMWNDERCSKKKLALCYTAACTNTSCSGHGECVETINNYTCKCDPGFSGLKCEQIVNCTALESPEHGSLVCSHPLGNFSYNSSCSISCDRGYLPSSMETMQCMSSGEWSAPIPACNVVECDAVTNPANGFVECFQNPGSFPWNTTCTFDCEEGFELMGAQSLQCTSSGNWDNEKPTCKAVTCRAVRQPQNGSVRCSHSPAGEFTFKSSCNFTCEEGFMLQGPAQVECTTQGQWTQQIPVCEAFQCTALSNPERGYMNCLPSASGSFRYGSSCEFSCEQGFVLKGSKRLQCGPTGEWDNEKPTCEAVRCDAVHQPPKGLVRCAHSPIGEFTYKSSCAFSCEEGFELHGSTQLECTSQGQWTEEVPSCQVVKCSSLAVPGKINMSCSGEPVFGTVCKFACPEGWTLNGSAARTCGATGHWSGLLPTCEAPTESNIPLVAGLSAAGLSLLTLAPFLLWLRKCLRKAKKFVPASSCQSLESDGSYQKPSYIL
Chain of human Thyroid Receptor alpha (THRa1), THRA (gene 7067) (P10827 whole entry, looked up, the tested form may be a part): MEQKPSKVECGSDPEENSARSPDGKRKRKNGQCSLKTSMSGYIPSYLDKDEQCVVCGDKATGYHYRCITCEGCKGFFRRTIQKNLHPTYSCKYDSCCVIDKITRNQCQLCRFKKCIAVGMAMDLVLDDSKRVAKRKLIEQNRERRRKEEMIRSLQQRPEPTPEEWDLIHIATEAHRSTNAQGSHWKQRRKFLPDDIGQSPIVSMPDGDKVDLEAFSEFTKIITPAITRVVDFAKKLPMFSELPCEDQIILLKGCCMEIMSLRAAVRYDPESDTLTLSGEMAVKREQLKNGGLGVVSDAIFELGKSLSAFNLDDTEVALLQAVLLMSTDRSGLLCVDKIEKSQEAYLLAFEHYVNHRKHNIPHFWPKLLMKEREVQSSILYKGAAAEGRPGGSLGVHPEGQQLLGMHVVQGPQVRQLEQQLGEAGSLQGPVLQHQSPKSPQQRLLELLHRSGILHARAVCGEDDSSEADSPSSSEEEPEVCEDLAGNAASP
Chain of human Retinoid X Receptor beta (RXRb), RXRB (gene 6257) (P28702 whole entry, looked up, the tested form may be a part): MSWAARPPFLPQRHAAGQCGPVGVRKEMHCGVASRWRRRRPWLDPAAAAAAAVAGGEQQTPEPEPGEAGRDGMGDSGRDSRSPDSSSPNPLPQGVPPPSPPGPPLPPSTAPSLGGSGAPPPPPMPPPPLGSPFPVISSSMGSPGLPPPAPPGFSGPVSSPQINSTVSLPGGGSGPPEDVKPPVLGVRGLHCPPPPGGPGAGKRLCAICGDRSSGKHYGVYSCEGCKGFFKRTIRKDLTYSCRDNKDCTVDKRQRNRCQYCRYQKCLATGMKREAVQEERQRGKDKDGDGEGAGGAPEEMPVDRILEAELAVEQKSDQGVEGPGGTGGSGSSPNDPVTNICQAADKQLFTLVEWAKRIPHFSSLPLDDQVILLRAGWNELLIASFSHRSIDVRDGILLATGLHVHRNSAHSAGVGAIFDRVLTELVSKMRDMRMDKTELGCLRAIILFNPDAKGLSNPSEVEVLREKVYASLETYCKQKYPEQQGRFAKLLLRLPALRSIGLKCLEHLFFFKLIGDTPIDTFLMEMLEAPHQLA
Chain of human RAR-related Orphan Receptor gamma (RORg), RORC (gene 6097) (P51449 whole entry, looked up, the tested form may be a part): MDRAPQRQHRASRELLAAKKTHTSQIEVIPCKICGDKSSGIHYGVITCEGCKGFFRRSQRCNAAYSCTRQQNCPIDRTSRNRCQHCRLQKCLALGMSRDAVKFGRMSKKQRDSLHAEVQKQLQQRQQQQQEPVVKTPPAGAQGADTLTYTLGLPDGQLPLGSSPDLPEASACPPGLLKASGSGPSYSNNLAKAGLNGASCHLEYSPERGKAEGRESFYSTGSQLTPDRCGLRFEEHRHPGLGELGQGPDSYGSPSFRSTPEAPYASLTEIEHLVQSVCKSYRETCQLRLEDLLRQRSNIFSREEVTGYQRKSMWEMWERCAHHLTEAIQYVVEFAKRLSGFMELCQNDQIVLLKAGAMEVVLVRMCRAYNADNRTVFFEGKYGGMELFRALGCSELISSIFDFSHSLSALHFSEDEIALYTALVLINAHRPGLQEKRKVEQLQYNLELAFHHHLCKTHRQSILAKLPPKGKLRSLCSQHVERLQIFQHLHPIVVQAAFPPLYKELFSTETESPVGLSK
Chain of Retinoic acid receptor RXR-alpha (Homo sapiens) (P19793 whole entry, looked up, the tested form may be a part): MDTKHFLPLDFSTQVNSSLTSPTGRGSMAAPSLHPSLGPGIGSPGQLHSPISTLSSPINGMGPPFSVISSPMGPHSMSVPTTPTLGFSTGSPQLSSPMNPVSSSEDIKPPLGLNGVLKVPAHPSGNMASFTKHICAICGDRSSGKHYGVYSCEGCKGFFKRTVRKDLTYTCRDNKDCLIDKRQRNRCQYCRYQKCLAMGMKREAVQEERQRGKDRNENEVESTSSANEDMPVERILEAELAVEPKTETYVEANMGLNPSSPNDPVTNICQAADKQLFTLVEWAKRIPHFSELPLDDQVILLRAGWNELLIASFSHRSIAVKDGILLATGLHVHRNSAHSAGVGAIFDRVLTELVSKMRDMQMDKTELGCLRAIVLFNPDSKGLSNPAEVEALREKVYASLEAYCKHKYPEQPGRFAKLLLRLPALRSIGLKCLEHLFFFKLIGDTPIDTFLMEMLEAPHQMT

ClC(Cl)=C(Cl)C(Cl)=C(Cl)Cl
active: [5] 14.5 µM | [6] 36.7 µM | [7] 31.4 µM | [8] 31.6 µM | [9] 29.8 µM | [10] 32.4 µM
inactive: [1] | [2] | [3] | [4]

O=C(CCl)CCl
inactive: [2] | [4]
active: [1] 60.1 µM

COc1cc(OC)nc(NC(=O)NS(=O)(=O)c2ncccc2C(=O)N(C)C)n1
not listed: [2] | [3] | [4]
inactive: all other assays above

Oc1ccc(-c2ccccc2)cc1
not listed: [1]
inactive: all other assays above

O=[N+]([O-])c1c(Cl)c(Cl)cc(Cl)c1Cl
active: [3] 32.9 µM
inactive: [2] | [4]

CC(=[OH+])/C=C(/C)[O-].CC(=[OH+])/C=C(/C)[O-].CC(=[OH+])/C=C(/C)[O-].[Al]
inactive: [1] | [3] | [4]

CC(C)c1cccc(C(C)C)c1O
active: [3] 50.6 µM
inactive: [2] | [4]

Fc1ccc(C2(Cn3cncn3)OC2c2ccccc2Cl)cc1 (centres undefined)
inactive: [2]

O=C(Nc1ccc2[nH]ccc2c1)c1cc2cc(F)ccc2n1Cc1cccc(F)c1
active: [5] 10.9 µM | [6] 10.3 µM | [7] 8.53 µM | [8] 5.82 µM | [9] 7.97 µM | [10] 6.43 µM
inactive: [1]

COP(=S)(OC)Oc1ccc(Sc2ccc(OP(=S)(OC)OC)cc2)cc1
active: [5] 26.5 µM | [6] 7.5 µM | [7] 27.1 µM | [8] 11.8 µM | [9] 28.5 µM | [10] 7.51 µM
inactive: [1] | [4]

Nc1ccc(Cl)cc1C(=O)c1ccccc1
inactive: [1] | [4]
active: [3] 21.9 µM

CCCCCCCCCl
inactive: [2] | [3]

Clc1ccc(COC(Cn2ccnc2)c2ccc(Cl)cc2Cl)cc1 (centres undefined)
active: [3] 0.103 µM
inactive: [2]

C[C@@H]1C[C@@H]([C@H](O)CC2CC(=O)NC(=O)C2)C(=O)[C@@H](C)C1
inactive: [2] | [3] | [4]
active: [5] 2.4 µM | [6] 10.7 µM | [7] 8.41 µM | [8] 4.06 µM | [9] 3.85 µM | [10] 6.06 µM

COc1cc(-c2ccc(N)c(OC)c2)ccc1N
inactive: [2] | [4] | [5] | [6] | [7] | [8] | [9] | [10]
active: [3] 27.6 µM | [6] 5.28 µM | [7] 30 µM | [9] 25.5 µM | [10] 14.4 µM

C=CC(=O)OCCCCCC(C)C
not listed: [2] | [4]
inactive: all other assays above

CCN1CCC2(CC1)COc1cc3c(cc12)N(C(=O)c1ccc(-c2ccc(-c4nnc(C)o4)cc2C)cc1)CC3
active: [5] 28 µM | [6] 13.8 µM | [7] 14 µM | [8] 26 µM | [9] 13 µM | [10] 18.4 µM
inactive: [2] | [3]

CCC(=O)c1ccccc1
inactive: [2] | [4]

NC(=O)O
not listed: [2]
inactive: all other assays above

N#CN=C(N)N
inactive: [2]

O=C(O)C(F)(F)C(F)(F)C(F)(F)C(F)(F)C(F)(F)C(F)(F)C(F)(F)C(F)(F)C(F)(F)C(F)(F)F
inactive: [1] | [4] | [5] | [7] | [8] | [9] | [10]
active: [5] 30.5 µM | [6] 25.3 µM and 5.25 µM and 5.23 µM | [7] 30.7 µM | [8] 32.3 µM | [9] 29.7 µM | [10] 29 µM

CCOP(=S)(OCC)Oc1nc(Cl)c(Cl)cc1Cl
active: [3] 30.9 µM | [5] 37.1 µM | [7] 33.1 µM | [8] 20 µM | [9] 28.2 µM | [10] 31.1 µM
inactive: [2] | [4] | [6]

COc1cc2c(cc1OC)[C@@]13CCN4CC5=CCO[C@H]6CC(=O)N2[C@H]1[C@H]6[C@H]5C[C@H]43
inactive: [1] | [4]

Nc1ncc([N+](=O)[O-])s1
not listed: [2] | [3] | [4]
inactive: all other assays above

O=C/C=C/c1ccccc1
inactive: [2]

COc1ccccc1OC
inactive: [1] | [3]

CCC[CH2][Sn]([CH2]CCC)([CH2]CCC)[O]C(=O)c1ccccc1
active: [2] 0.00575 µM | [3] 0.105 µM

C=CCc1ccc(OC)cc1
inactive: [1] | [4]

c1ccc(N=NNc2ccccc2)cc1
active: [4] 134 µM
inactive: [2]

Cc1ccc2ccccc2c1C
active: [3] 100 µM
inactive: [2] | [4]

COP(=O)(OC)OC
inactive: [1] | [4]

CC(C)(C)c1cc(O)ccc1O
active: [5] 31.8 µM | [7] 35.2 µM | [9] 32.4 µM
not listed: [2] | [3]
inactive: all other assays above

CCC(C)(C)c1ccc(O)c(C(C)(C)CC)c1
active: [2] 33.4 µM | [3] 9.09 µM | [4] 45.8 µM | [5] 10.4 µM | [6] 32.5 µM | [7] 9.92 µM | [8] 11.1 µM | [9] 7.84 µM | [10] 8.88 µM

Oc1c(I)cc(I)cc1I
active: [4] 7.66 µM | [5] 11.3 µM | [6] 8.87 µM | [7] 11.9 µM | [8] 20 µM | [9] 9.5 µM | [10] 11.5 µM
inactive: [2] | [3]

C=CC(=O)N(C)C
inactive: [2] | [4]
